SMILES strings stand for the structures. Among all 16,000 compounds or so, about 5,700 (36%) were called active. Inconclusive results (about 24%) are left out. Calls come from the whole dose curve; as a rule, active = well fitted curve in the direction sought with a large enough effect; inconclusive = small, poorly fitted or top-dose-only effect, or effect the other way; inactive = no such curve, though single readings can be large or run the other way. The list shows a part of the results.

A word on the AC50: it is the concentration giving half of the maximal activity seen.
% is set by controls: 0 for no effect and ±100 for the full control effect.

For the experiment, the target named is Cytochrome P450 1A2 (Homo sapiens) (UniProt P05177). Nature of the experiment: Cytochrome panel assay with activity outcomes. The following applies: recombinant CYP, pro-luciferin dealkylation, luminescence, p450-cyp1a2; series mostly up to 57.1 µM.
Sequence of Cytochrome P450 1A2 (Homo sapiens) (P05177 whole entry, looked up): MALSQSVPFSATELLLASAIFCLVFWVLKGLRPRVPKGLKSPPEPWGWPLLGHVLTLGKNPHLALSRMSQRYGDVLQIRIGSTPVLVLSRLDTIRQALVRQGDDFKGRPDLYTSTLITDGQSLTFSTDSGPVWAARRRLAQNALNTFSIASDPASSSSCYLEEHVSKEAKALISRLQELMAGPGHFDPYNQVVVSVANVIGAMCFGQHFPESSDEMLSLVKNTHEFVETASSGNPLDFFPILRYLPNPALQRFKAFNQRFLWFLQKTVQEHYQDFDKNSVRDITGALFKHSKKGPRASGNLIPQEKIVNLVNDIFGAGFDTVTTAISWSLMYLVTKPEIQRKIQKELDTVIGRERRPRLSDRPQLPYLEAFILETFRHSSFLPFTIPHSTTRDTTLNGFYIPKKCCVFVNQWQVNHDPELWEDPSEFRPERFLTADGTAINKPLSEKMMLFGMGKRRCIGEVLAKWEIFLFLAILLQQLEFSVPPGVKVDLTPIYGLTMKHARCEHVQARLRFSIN
As to `S=C(NCc1ccco1)N1CCN(C(c2ccccc2)c2ccccc2)CC1`, the AC50 entry was “inactive”. As to `Cc1ccnc(NS(=O)(=O)c2ccc(NC(=O)C3CCCNC3=O)cc2)n1` (centres undefined), the AC50 result was “inactive”. Consider `C=CCNc1sc(C(=O)c2ccccc2)c(N)c1C#N`, for which the half-maximal activity concentration (AC50) is 3.16 µM (active).

As for `CCCS(=O)(=O)N1CCCC(C(=O)NCCN2CCOCC2)C1` (centres undefined), the AC50 result is “inactive”. The same measure, in the same setting: for `O=C1CCCc2ccccc2N1Cc1cccc(Cl)c1` the value was 12.6 µM (active). For `CCOc1cc(C)ccc1OCc1nnc(SCC(=O)c2cccc([N+](=O)[O-])c2)n1CC`, the AC50 entry is “inactive”. With `O=C(c1cnn(-c2ccccc2)c1)c1ccc2ccccc2c1O`, the AC50 is 2.51 µM (active).

Take `O=C(NCc1ccccc1)C(c1ccncc1)N(C(=O)c1csnn1)C1CC1` (centres undefined): the AC50 entry was “inactive”. The same measure, in the same setting: for `Cc1ccc(SCc2nnc(NC(=O)c3ccccc3)s2)cc1` the value was “inactive”; for `COc1cc(OC)c(C(=O)CCCCN2CCC3(CC2)NC(=O)NC3=O)cc1NS(=O)(=O)c1ccc(C(F)(F)F)cc1`, “inactive”. For `O=C1C[C@H](c2ccccc2)[C@@H](c2ccc(Br)cc2)O1`, the activity, negative = inhibition is -6.17% [at 11.4 µM] (inactive).

In the case of `CCC(=O)NCc1c(Cl)cccc1-n1cccc1`, the AC50 was 14.1 µM (active). As for `COc1cccc(Nc2nc(-c3ccc(O)cc3)cs2)c1`, the AC50 is 1 µM (active). For the molecule `CC(=O)N1CCN(c2nc(C)nc3sc4c(c23)CCC(C)C4)CC1` (centres undefined), the AC50 was 15.8 µM (active). Take `O=C(c1ccc(COc2ccc(F)cc2)o1)n1cccn1`: the AC50 was 10 µM (active). Still for that read-out and setting: for `CCOC(=O)C1=C(N)n2c(s/c(=C/c3ccccc3)c2=O)=C(C(=O)OCC)C1c1ccccc1` (centres undefined) the value was “inactive”; for `CCC(C)(C(=O)NC1CCCC1)N(Cc1ccco1)C(=O)c1ccccn1` (centres undefined), “inactive”; for `NC(N)=Nc1nc2ccc([N+](=O)[O-])cc2[nH]1`, 3.16 µM (active). On the same count and under the same terms, for `Cc1ccc(S(=O)(=O)NCCSc2nnnn2C)cc1` the value was “inactive”; for `O=C(Cn1c(SCC(=O)N2CCc3ccccc3C2)nc2ccccc21)NC1CCCC1`, “inactive”. On to `C[C@H]1CC[C@H]2C(=O)N3[C@H](c4ccc(Br)cc4)[C@@H](C)CC[C@H]3C(=O)N2[C@@H]1c1ccc(Br)cc1`, for which the activity, negative = inhibition is -10.6% [at 11.4 µM] (inactive). The same measure, in the same setting: for `CC(=NC1CCCCC1)c1ccccc1O` the value was -14.9% [at 11.4 µM] (inactive). With `O=C(CC(c1ccccc1)c1ccccc1)Nc1ccc2c(c1)OCCO2`, the AC50 was 10 µM (active). In the case of `O=C(NCC1CCC(C(=O)O)CC1)OCc1ccccc1` (centres undefined), the AC50 entry was “inactive”. The same measure, in the same setting: for `C[C@@H]1O[C@H](O[C@@H]2[C@@H](Oc3cc(O)c4c(c3)O[C@H](c3ccc(O)cc3)CC4=O)O[C@@H](CO)[C@@H](O)[C@H]2O)[C@@H](O)[C@H](O)[C@@H]1O` the value was “inactive”. With `CO[C@@H]1COC(=O)[C@@H](CCSC)NC(=O)C/C=C\[C@@H](C)COC(=O)[C@H](C)NC(=O)C/C=C\[C@H]1C`, the activity, negative = inhibition is -5.08% [at 11.4 µM] (inactive). Turning to `C[C@@]1(C(=O)O)CCC[C@@H]1C(=O)O`, the activity, negative = inhibition was -9.8% [at 2.29 µM] (inactive). As for `CCc1ccccc1NC(=O)CSc1nc(-c2ccccc2)nn1C(=O)c1cccc([N+](=O)[O-])c1`, the AC50 is 3.16 µM (active). The same measure, in the same setting: for `CCc1nnc(NC(=O)CCC(=O)N2CCN(c3ccccn3)CC2)s1` the value was “inactive”.

As for `O=C(O)CCNc1ncnc2nc[nH]c12`, the activity, negative = inhibition is -6.59% [at 11.4 µM] (inactive).

For `COc1ccc(/C=C(/C#N)C(=O)NC2CCCCC2)cc1Br`, the AC50 entry is “inactive”.

On to `CCS(=O)(=O)N1CCC(C(=O)NCCN2CCN(Cc3ccccc3)CC2)CC1`, for which the AC50 entry is “inactive”.

Regarding `CNc1ccnc(-c2ccccc2C(F)(F)F)n1`, the AC50 is 12.6 µM (active). With `COC(=O)N1CCC[C@@]2(CCN(c3ccccn3)C2)C1`, the AC50 was 15.8 µM (active). On to `O=[N+]([O-])c1cccc(/C=N/Nc2cc(Cl)nc(-c3ccccc3)n2)c1`, for which the AC50 was 1.26 µM (active).

Regarding `CCOC(=O)C1=C(c2ccccc2)OC(N)=C(C#N)C1c1ccc(Cl)s1` (centres undefined), the AC50 is 0.398 µM (active). Same read-out and setting: for `CCn1nnnc1SCC(=O)c1ccc2c(c1)OCCO2` the value was 8.91 µM (active); for `Cc1ccc(NC(=O)CN2C(=O)S/C(=C\c3cccn3C)C2=O)cc1`, “inactive”. Same read-out and setting: for `O=C(Cc1ccccc1I)Nc1ccccc1` the value was 12.6 µM (active); for `Cc1cc(NC(=O)c2ccc(S(=O)(=O)Nc3ccccc3)cc2)no1`, 5.01 µM (active). On the same count and under the same terms, for `CN1CC(c2ccccc2)C2(COc3ccccc3C2=O)C12C(=O)Nc1ccccc12` (centres undefined) the value was “inactive”; for `CCOC(=O)C1CCCN(C(=O)CCn2nc(-c3ccccc3)ccc2=O)C1` (centres undefined), “inactive”. As to `CN(C(=O)C(Cl)Cl)c1ccc(OC(=O)c2ccco2)cc1`, the activity, negative = inhibition was -3.35% [at 25.6 µM] (inactive).

In the case of `O=C(OCC#CCSc1nnc(-c2cccc3ccccc23)o1)c1ccco1`, the AC50 was 0.398 µM (active). Turning to `O=C(O)c1ccc(CNCc2ccccc2)cc1`, the activity, negative = inhibition was -10.8% [at 11.4 µM] (inactive). With `Cc1cccc(CNc2ncncc2-c2ccccc2C)c1`, the AC50 is 2.51 µM (active). Consider `COc1ccccc1-c1nccc(NCc2cnc(C)cn2)n1`, for which the AC50 is 12.6 µM (active). For the molecule `O=c1c(-c2ccc(F)cc2)nc2cncnc2n1C1CC1`, the concentration at half-maximal activity (AC50) is 0.158 µM (active). As to `C[C@H](O/N=C1/[C@H]2O[C@@H]2[C@@H](O)[C@H]2[C@H]1CCn1c(=O)n(-c3ccccc3)c(=O)n12)c1cn([C@H]2COC[C@H]2O)nn1`, the activity, negative = inhibition was 4.91% [at 11.4 µM] (inactive).

With `NC(=O)CNCCC(c1ccccc1)c1ccccc1`, the AC50 entry was “inactive”. With `O=c1c(-c2ccc(O)cc2)coc2cc(O)ccc12`, the AC50 was 15.8 µM (active). Regarding `C#C[C@@]1(O)CC[C@@H]2[C@@H]3CCC4=CC(=O)CC[C@@H]4[C@H]3CC[C@]21C`, the AC50 entry was “inactive”. Regarding `OCCNc1ncnc2c1ncn2[C@@H]1O[C@@H](CO)[C@H](O)[C@@H]1O`, the activity, negative = inhibition was -20.3% [at 11.4 µM] (inactive). Turning to `CN1CCN(c2nc(-c3ccoc3)nc3ccccc23)CC1`, the AC50 was 1.26 µM (active). On to `CC(C)(C)NC[C@@H](O)c1ccc(O)c(CO)n1`, for which the activity, negative = inhibition is 10.1% [at 2.29 µM] (inactive).

As to `Cn1c(C(=O)O)c(CC(=O)NCC2COc3ccccc3O2)c2ccccc21` (centres undefined), the AC50 entry was “inactive”. As to `COc1ccccc1CCn1c(=O)c(-c2cccc(Cl)c2)nc2cncnc21`, the AC50 is 0.316 µM (active). On the same count and under the same terms, for `COc1ccc(C(=O)N2CCC3(CC2)CN(C(=O)Nc2cccc(C#N)c2)C3)cc1` the value was “inactive”. The same measure, in the same setting: for `O=C(Nc1c2c(nn1-c1ccc(F)cc1)CS(=O)(=O)C2)C12CC3CC(CC(C3)C1)C2` the value was “inactive”; for `COc1ccc(-c2cc(C(=O)NCc3cccnc3)no2)cc1OC`, 20 µM (active); for `COc1cccc(-c2nc(NCc3cnc(C)cn3)c3ccccc3n2)c1`, 0.398 µM (active). On to `COc1ccc(-n2c(=O)cnc3cnc(N4CCNCC4)nc32)cc1`, for which the AC50 is 12.6 µM (active). The same measure, in the same setting: for `CN(C(=S)Nc1ccccc1F)C1(c2ccccc2Cl)CCCCC1=O` (centres undefined) the value was “inactive”; for `c1ccc2c(c1)CCCc1cc(NCCN3CCOCC3)nnc1-2`, “inactive”. On the same count and under the same terms, for `CN1CCN(c2nc(-c3cccc(C#N)c3)nc3ccccc23)CC1` the value was 1.58 µM (active). Turning to `Cc1ccc2c(c1)N(CCC(=O)NCc1ccc3c(c1)OCO3)C(=O)CO2`, the AC50 is 15.8 µM (active). The same measure, in the same setting: for `Cc1noc(C)c1C(=O)N1CCC2(CC1)CCN(c1ccncc1)CC2` the value was “inactive”. On to `C/C(CCN1CCCc2nc(C)c(C)cc21)=N\OC[C@@H](O)[C@@H]1O[C@@H]2OC(C)(C)O[C@@H]2[C@H]1O`, for which the activity, negative = inhibition was 1.1% [at 11.4 µM] (inactive). For the molecule `Cn1c(C(=O)N2COCC2(C)C)cc2c(=O)n3ccccc3nc21`, the AC50 was 6.31 µM (active).

On to `CC(=O)c1cnc2cc(C)nn2c1C`, for which the AC50 was 22.4 µM (active).

For `COc1ccccc1CNc1ccnc(-c2ccc3c(c2)OCO3)n1`, the AC50 was 0.631 µM (active). Take `CCC(=O)[C@@]1(C)[C@H](C)C[C@@H]2[C@@H]3CCC4=CC(=O)C=C[C@@]4(C)[C@H]3[C@H](O)C[C@]21C`: the AC50 result is “inactive”.

In the case of `O=C(Nc1cccc(F)c1)N1CCCC2(CCN(S(=O)(=O)c3ccccc3)CC2)C1`, the AC50 result was “inactive”.

As to `CCc1nc(SCC(=O)N2CCCc3ccccc32)c2oc3ccccc3c2n1`, the AC50 is 1.26 µM (active). Consider `C/C(=N/NC1=NCCN1)c1cn(C2=NCCN2)nc1C`, for which the activity, negative = inhibition was -13.9% [at 2.29 µM] (inactive). For the molecule `O=C1CC(=O)N(CCc2ccc(F)cc2)C(=O)N1`, the AC50 result was “inactive”. For the molecule `CN(CC(=O)O)Cc1c[nH]c2ccccc12`, the activity, negative = inhibition is -14.8% [at 11.4 µM] (inactive). Same read-out and setting: for `CO/N=C(\C(=O)N[C@@H]1C(=O)N2C(C(=O)O)=C(COC(N)=O)CS[C@@H]12)c1ccco1` the value was -6.52% [at 25.6 µM] (inactive). Take `CSc1ncnc2c1ncn2[C@@H]1O[C@@H](CO)[C@H](O)O[C@@H]1O`: the activity, negative = inhibition was -5.22% [at 2.29 µM] (inactive). On to `CN(C)c1ncc2nc(-c3ccccc3)c(=O)n(C)c2n1`, for which the half-maximal activity concentration (AC50) is 1 µM (active). On the same count and under the same terms, for `CN(C)c1cc(-c2cccc(NS(C)(=O)=O)c2)ncn1` the value was 1.26 µM (active).

In the case of `Cn1c(SC2CCCCC2=O)nnc1-c1ccncc1` (centres undefined), the AC50 result was “inactive”. The same measure, in the same setting: for `NC(N)=NC(N)=Nc1ccccc1` the value was 31.6 µM (active). The same measure, in the same setting: for `NC(N)=NC(N)=Nc1ccccc1` (tested in a mixture with another compound) the value was 3.16 µM (active); for `Cc1cc(C)cc(-n2c(C)cc(C=C(C#N)C#N)c2C)c1`, “inactive”; for `COCCn1c(=O)c(-c2cc(F)cc(F)c2)nc2cncnc21`, 2 µM (active). Same read-out and setting: for `COc1cccc(-c2nc(NCCc3c[nH]c4ccc(OC)cc34)c3ccccc3n2)c1` the value was 1.58 µM (active). As for `Cc1cn(CC[C@H](N)C(=O)O)c(=O)[nH]c1=O`, the activity, negative = inhibition is -9.38% [at 11.4 µM] (inactive). Still for that read-out and setting: for `CC(C)N(Cc1ccccc1)S(=O)(=O)c1n[nH]c(C(C)(C)C)n1` the value was 2.16% [at 11.4 µM] (inactive).
